# Test results taken from PubChem BioAssay (NCI).
# About 79,000 compounds went through this panel and 15% of them were active in at least one assay; those are over-represented in the sample as a whole. Unmarked numbers belong to inactive results. Active and inactive are the calls of the source. No stated cut-off is given here; in the data, active means growth inhibition above about 70%; inactive means the rest.
# How the values were obtained:
# [1] = NCI Yeast Anticancer Drug Screen. Data for the rad50 strain (AID 155);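 further: 0% = growth of vehicle-only cultures of the same strain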; conditions: S. cerevisiae rad50 strain growth inhibition, active compounds read high
# Procedure, shortened: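 Cells are treated with compound, grown, and their growth is then scored against vehicle-only cultures of the same repair-deficient yeast strain.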
# [2] = NCI Yeast Anticancer Drug Screen. Data for the mec2-1 strain (AID 157); conditions: S. cerevisiae mec2-1 strain, active compounds read high
# Procedure, shortened: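 Vehicle-treated cultures served as reference for growth inhibition of compound-exposed mec2-1 yeast.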
# [3] = NCI Yeast Anticancer Drug Screen. Data for the sgs1 mgt1 strain (AID 161);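 further: 0% = growth of cultures given vehicle only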; conditions: S. cerevisiae sgs1 mgt1 strain, active compounds read high
# Procedure, shortened: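 Inhibition of yeast growth, normalised to vehicle-treated controls, is reported for a strain bearing genetic alterations in DNA damage repair.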
# [4] = NCI Yeast Anticancer Drug Screen. Data for the cln2 rad14 strain (AID 165);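 further: 0% = growth equal to vehicle treated cultures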; conditions: S. cerevisiae cln2 rad14 strain, active compounds read high
# Procedure, shortened: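 Each compound was tested on cln2 rad14 yeast. Inhibition of growth was calculated against vehicle-exposed controls.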
# [5] = NCI Yeast Anticancer Drug Screen. Data for the bub3 strain (AID 167); conditions: S. cerevisiae bub3 mutant strain, active compounds read high
# Procedure, shortened: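 Part of a panel of yeast mutants defective in DNA damage repair or cell cycle regulation. Each strain is grown with compound, and inhibition is calculated relative to solvent-treated cultures.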
# [6] = NCI Yeast Anticancer Drug Screen. Data for the mlh1 rad18 strain (AID 175); conditions: S. cerevisiae mlh1 rad18 strain growth inhibition, active compounds read high
# Procedure, shortened: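 Vehicle-treated cultures served as the reference for growth inhibition in a yeast strain carrying DNA damage repair alterations exposed to each compound.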
# [7] = at 5.0 µM (retest, dose inferred, filed as 0.5)
# [8] = at 50.0 µM (retest, dose inferred, filed as 5.0)
SMILES,"growth inhibition [1, 7]","growth inhibition [1, 8]",growth inhibition ([1]; at 50.0 µM),"growth inhibition [2, 7]","growth inhibition [2, 8]",growth inhibition ([2]; at 50.0 µM),"growth inhibition [3, 7]","growth inhibition [3, 8]",growth inhibition ([3]; at 50.0 µM),"growth inhibition [4, 7]","growth inhibition [4, 8]",growth inhibition ([4]; at 50.0 µM),"growth inhibition [5, 7]","growth inhibition [5, 8]",growth inhibition ([5]; at 50.0 µM),"growth inhibition [6, 7]","growth inhibition [6, 8]",growth inhibition ([6]; at 50.0 µM)
CCOC(=O)CC1(C)C(=O)CCCC1=O,3%,-2%,-3.7%,-2%,-2%,2%,0%,0%,3.65%,0%,-2%,-27.5%,-5%,-2%,-6.7%,-3%,-156%,-1%
O=C(O)Cc1cc(I)c(Oc2ccc(O)c(I)c2)c(I)c1,-6%,92% (active),89.8% (active),0%,98% (active),92.2% (active),7%,93% (active),91% (active),29%,97% (active),89.3% (active),22%,98% (active),91.7% (active),20%,97% (active),89.7% (active)
O=c1onc(-c2ccc(Cl)cc2)c2ccccc12,8%,3%,6.6%,4%,3%,16.4%,7%,5%,-1.2%,5%,6%,82.7% (active),2%,6%,14.4%,-1%,4%,8.15%
CC(=O)OC1CCC2(C)C3CCC4(C)C(CCC4(Br)C(=O)CBr)C3CC(Br)C2(Br)C1 (stereo not given),-1%,19%,68.8%,-5%,15%,52.2%,-5%,10%,53.4%,-2%,9%,26.9%,-3%,7%,49.5%,3%,-3%,76.4% (active)
Cc1c2ccccc2c(C)n2c1nc1cc(Cl)c(Cl)cc12,12%,95% (active),86.2% (active),7%,93% (active),91.3% (active),26%,45%,89.3% (active),27%,95% (active),87.1% (active),18%,97% (active),89.9% (active),23%,96% (active),85.6% (active)
Cc1ccccc1Sc1ncnc2ccccc12,2%,34%,85.5% (active),3%,49%,73.8% (active),-13%,70% (active),55.5%,1%,-1%,5.45%,-5%,7%,37.6%,-7%,48%,70.9% (active)
COC(=O)Nc1nc2ccc(C(C)(O)c3cccs3)cc2[nH]1 (stereo not given),-2%,92% (active),97% (active),-8%,95% (active),98.2% (active),3%,95% (active),98% (active),-15%,87% (active),92.2% (active),-3%,94% (active),97.1% (active),-5%,95% (active),97.8% (active)
CC1(C)OC2C(CO)OC(n3ncc(=S)[nH]c3=O)C2O1 (stereo not given),-4%,28%,-10.5%,-8%,6%,10.7%,4%,45%,-1.45%,-1%,45%,-1.95%,6%,15%,71% (active),-1%,30%,-24.9%
CCOC(=O)c1c(NC(=O)CBr)sc(C)c1C,8%,48%,21.2%,-3%,64%,7.8%,10%,74% (active),32.9%,0%,18%,-28.4%,5%,65%,38.1%,7%,69%,21.8%
Cc1ccc(S(=O)(=O)NNC(C[N+](=O)[O-])c2ccccc2)cc1 (stereo not given),69%,99% (active),96.9% (active),5%,100% (active),44.4%,23%,99% (active),96.2% (active),8%,74% (active),70.7% (active),17%,99% (active),92.7% (active),36%,99% (active),96% (active)
CCCN(CCC)Cc1cc2c(cc1O)CC[C@@H]1[C@@H]2CC[C@]2(C)C(=O)CC[C@@H]12,98% (active),87% (active),84% (active),100% (active),89% (active),51.8%,100% (active),62%,80.1% (active),52%,20%,60.9%,99% (active),89% (active),37.5%,99% (active),94% (active),65.2%
O=C1c2scc(-c3ccccc3)c2-n2cccc21,-6%,96% (active),78.5% (active),-10%,95% (active),90.1% (active),2%,87% (active),82.5% (active),10%,81% (active),80.8% (active),-16%,94% (active),79% (active),-16%,94% (active),88.2% (active)
O=C(Nc1cccnc1)c1ccc(CSc2ccc(Cl)cc2)o1,56%,97% (active),90.6% (active),41%,98% (active),92.3% (active),48%,97% (active),93.8% (active),40%,94% (active),90.8% (active),50%,63%,92.2% (active),57%,94% (active),92.2% (active)
CCCOCCC#N,8%,-2%,-11.6%,5%,0%,7.45%,-6%,1%,-8.1%,5%,-2%,40.9%,7%,13%,-1.65%,7%,-1%,-17.9%
Oc1ccc(-c2ccc3ccccc3c2)cc1,2%,98% (active),98.7% (active),6%,97% (active),99.3% (active),-3%,98% (active),99.2% (active),3%,99% (active),98.8% (active),1%,98% (active),99.2% (active),-2%,99% (active),99.1% (active)
CN(C)CC/[N+]([O-])=C(/c1ccccc1)C12CC3CC(CC(C3)C1)C2,-6%,6%,-16.6%,-1%,-1%,1.8%,14%,31%,16.9%,7%,-1%,17.1%,1%,3%,-1.9%,9%,25%,70.6% (active)
Cc1ccc(NC(Nc2ccc(C)cc2C)=C(/C=C(\Cl)[N+](=O)[O-])[N+](=O)[O-])c(C)c1,99% (active),97% (active),96.6% (active),99% (active),97% (active),96.1% (active),99% (active),97% (active),95.5% (active),98% (active),93% (active),93.2% (active),99% (active),97% (active),96% (active),99% (active),96% (active),96.3% (active)
COc1ccc(/C=N/NC(=O)c2ccco2)cc1OC,-5%,0%,63.5%,-5%,-15%,73.2% (active),-3%,5%,23.8%,-21%,-20%,19.1%,-7%,-13%,56.2%,-6%,-14%,35.8%
CCCC12C=C(OC)C(=O)C=C1OC(c1ccc3c(c1)OCO3)C2C (stereo not given),0%,55%,43.9%,-2%,81% (active),70.8% (active),0%,86% (active),80.8% (active),-6%,53%,64.8%,19%,89% (active),79.3% (active),-4%,70% (active),55.1%
O=C(c1ccccc1)N1CCN(c2cccc(Cl)c2)CC1,0%,2%,29.2%,0%,2%,0.45%,-2%,8%,12.7%,-1%,10%,-26.1%,9%,93% (active),77.4% (active),1%,12%,16.3%
